An excerpt weighted towards active compounds, which were near 2.4% of everything screened.
MBD2 DNA inh: inhibitors of MBD2 binding to methylated DNA, primary screen, biochemical, TR-FRET, DNA-binding domain, human. Methyl-CpG-binding domain protein 2 (Homo sapiens), Q9UBB5. MBD2 binding to methylated oligonucleotide. inhibition, % at 4.4 µM. hit rate 0.31% among 370,000; in the data active means inhibition above about 13%
LEDGF integ inh: blockers of LEDGF/p75-dependent integrase strand transfer – biochemical, TR-FRET, high throughput, primary screen; hit rate 0.64% among 370,000; TR-FRET IN-LEDGF/p75 DNA integration, Eu/Cy5; AID 743269, 2014; HIV-1 integrase (with human LEDGF/p75); inhibition, % at 3.7 µM;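 active means inhibition above the screen-wide mean plus 3 SD, cut at about 13% in these data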;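 further: signal is the Cy5 over europium emission ratio at 671 and 618 nm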
PLCb3 inh: human PLC-beta3 inhibitors, primary screen, biochemical, fluorescence; inhibition, % at 12.2 µM; AID 720704, 2013; hit rate 0.18% among 370,000; Purified PLC-beta3, fluorogenic substrate; in the data active means inhibition above about 11%
UHRF1 MBD2 ctr: UHRF1 methylated DNA binding inhibitors, primary screen, counter-screen for MBD2 inhibitor project, biochemical, TR-FRET, human UHRF1, single concentration; hit rate 0.75% among 370,000; AID 687016, 2013; UHRF1 binding to methylated oligo; E3 ubiquitin-protein ligase UHRF1 (Homo sapiens), Q96T88; inhibition, % at 4.4 µM;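 further: UHRF1 SRA domain binding a hemimethylated CpG hairpin DNA probe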
PLCg1 inh: PLC-gamma1 enzyme inhibitors, primary screen, biochemical, fluorescence, purified enzyme | fluorogenic substrate | inhibition, % at 12.2 µM | hit rate 0.84% among 370,000; in the data active means inhibition above about 9.5%
UHRF1 ctr MBD2: UHRF1 methylated DNA binding inhibitors, counter-screen for MBD2 inhibitor project, biochemical, TR-FRET, human UHRF1; shares compounds with MBD2 DNA inh; UHRF1 binding to methylated oligonucleotide; inhibition, % at 4.4 µM; hit rate 25% among 1,000; AID 720530, 2013;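 further: UHRF1 SRA domain binding a labeled hemimethylated CpG hairpin DNA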
MBD2 DBD conf: inhibitors of MBD2 binding to methylated DNA, confirmation, biochemical, TR-FRET, DNA-binding domain, human; shares compounds with MBD2 DNA inh; TR-FRET MBD2-DBD binding to methylated oligonucleotide; inhibition, % at 4.4 µM; hit rate 26% among 1,000; in the data active means inhibition above about 14%
Numbers stand for hits; 0 = inactive; - = no result shown. Unless noted, no stated cut-off is given here; in the data, active means inhibition above about 21%; inactive means the rest.

SMILES | MBD2 DNA inh | LEDGF integ inh | PLCb3 inh | UHRF1 MBD2 ctr | PLCg1 inh | UHRF1 ctr MBD2 | MBD2 DBD conf
O=C1NC2c3c(Cl)sc(Cl)c3C(=O)C2O1 (stereo not drawn) | 14 | 0 | 0 | 35 | 0 | 32 | 16
COc1ccc(Br)cc1S(=O)(=O)N1CCOCC1 | 0 | 0 | 0 | 0 | 0 | - | -
C[C@H](CO)N1C[C@H](C)[C@@H](CN(C)C(=O)Nc2ccc(C(F)(F)F)cc2)Oc2c(NS(=O)(=O)c3ccc(F)cc3)cccc2C1=O | 0 | 0 | 0 | 0 | 0 | - | -
CN(C)CCNc1ccc(CO)c2sc3ccc(O)cc3c(=O)c12 | 16 | 0 | 0 | 0 | 0 | 0 | 27
CCn1c2ccccc2c2cc(NC(=O)COC(=O)c3cccc(F)c3F)ccc21 | 0 | 0 | 0 | 0 | 0 | - | -
O=C(Nc1ccccc1Br)c1ccc2nccnc2c1 | 0 | 0 | 0 | 0 | 0 | - | -
COc1cccc(NC(=S)N2CCN(Cc3ccccc3)CC2)c1 | 17 | 0 | 0 | 0 | 0 | 0 | 0
O=C(NCC1CCCO1)c1ccc(Cl)c(S(=O)(=O)N2CCOCC2)c1 (stereo not drawn) | 0 | 0 | 0 | 0 | 0 | - | -
Cc1cc(C(=O)N2CCOCC2)c(C)o1 | 15 | 0 | 0 | 22 | 0 | 0 | 0
CN(Cc1c(O)ccc2c1oc(=O)c1ccccc12)C1CCCCC1 | 20 | 0 | 0 | 0 | 0 | 0 | 0
COc1ccc(NC(=O)/C(C#N)=C\c2ccc(Br)o2)cc1 | 14 | 0 | 0 | 0 | 0 | 0 | 0
Cc1ccc(Cn2c(=O)c3c(nc4n3CCCN4Cc3ccccc3)n(C)c2=O)cc1 | 0 | 0 | 0 | 0 | 0 | - | -
COc1ccc(S(=O)(=O)NCc2ccccn2)cc1NC(=O)c1ccc(C)cc1 | 0 | 0 | 0 | 0 | 0 | - | -
O=C1c2ccccc2-c2cccnc21 | 16 | 0 | 0 | 0 | 0 | 0 | 0
COCCNc1ncnc2c1ncn2[C@H]1CN(Cc2ccco2)C[C@@H](CO)O1 | 24 | 0 | 0 | 0 | 0 | 0 | 0
Cc1ccccc1-c1nc2c3ccccc3nc(=S)n2[nH]1 | 0 | 0 | 0 | 0 | 0 | - | -
CC1(C(=O)NS(=O)(=O)c2ccc(Br)cc2)CCN1C(=O)CC1CCCCC1 (stereo not drawn) | 18 | 0 | 0 | 0 | 0 | 0 | 0
Cc1ccc(-n2c(Cc3cccs3)nnc2SCc2ccc(C#N)cc2)cc1 | 0 | 0 | 0 | 0 | 0 | - | -
O=C(NCCCn1ccnc1)c1nc(Cn2cc(Br)cn2)no1 | 0 | 0 | 0 | 0 | 0 | - | -
O=C(COC(=O)C1CC1)NC(=O)c1ccccc1 | 16 | 0 | 0 | 23 | 0 | 0 | 0
CCC(C)[C@H](NC(=O)NC1CCN(Cc2ccccc2)CC1)C(=O)OC (stereo partly drawn) | 15 | 0 | 0 | 0 | 0 | 0 | 0
CCN1Cc2nnn(Cc3ccccc3)c2-c2cc(N3CCCC3)ccc2S1(=O)=O | 0 | 0 | 0 | 0 | 0 | - | -
Cc1cccc(N2C(=O)CC(Sc3nc(C)c4c(n3)CCCC4)C2=O)c1 (stereo not drawn) | 14 | 0 | 0 | 0 | 0 | 0 | 0
COc1ccc(N(C)S(=O)(=O)c2cccc(C(=O)Nc3nc(C)c(C(C)=O)s3)c2)cc1 | 15 | 0 | 0 | 0 | 0 | 0 | 0
CCCC(=O)OC12CCCN(C1)/C(=C/c1ccc(Cl)cc1)C2 (stereo not drawn) | 0 | 0 | 0 | 0 | 0 | - | -
SMILES | MBD2 DNA inh | LEDGF integ inh | PLCb3 inh | UHRF1 MBD2 ctr | PLCg1 inh | UHRF1 ctr MBD2 | MBD2 DBD conf
Cc1ccc(S(=O)(=O)N(C)CCCC(=O)N2CCOCC2)cc1 | 0 | 0 | 0 | 0 | 0 | - | -
O=C(CSc1nnc(SCc2cccc3ccccc23)s1)Nc1ccc(Oc2ccccc2)cc1 | 0 | 0 | 0 | 0 | 0 | - | -
COc1ccc(Cl)cc1NC(=S)N1CCCCCC1 | 0 | 0 | 0 | 0 | 0 | - | -
Cc1c(-c2cccs2)[n+](=O)c2c(n1[O-])CCCCC2 | 0 | 0 | 0 | 0 | 0 | - | -
O=C1CC2c3cc(Br)ccc3CCN2C(=O)CN1Cc1ccccc1 (stereo not drawn) | 0 | 0 | 0 | 0 | 0 | - | -
c1cnc(SCC2CCCCC2)c(-c2nc3ccccc3[nH]2)c1 | 0 | 0 | 0 | 0 | 0 | - | -
COc1ccc(C=Nn2c(-c3ccc(F)cc3)n[nH]c2=S)cc1OCc1ccccc1 | 0 | 0 | 0 | 0 | 0 | - | -
Cc1cccc(COCC(Cc2ccccc2)N2CCN(C(=O)c3ccc(Cl)c(Cl)c3)CCC2=O)c1 (stereo not drawn) | 0 | 0 | 0 | 0 | 0 | - | -
CCN(CC)C(=S)NC(=O)c1ccc(F)cc1 | 27 | 0 | 0 | 0 | 0 | 0 | 0
Cn1cnc([N+](=O)[O-])c1S(=O)(=O)Oc1ccccc1 | 14 | 0 | 0 | 0 | 0 | 0 | 0
COc1ccc(Cl)cc1NC(=S)N1CCC(c2ccc(C)cc2)C1 (stereo not drawn) | 23 | 0 | 0 | 0 | 0 | 0 | 0
O=C(COC(=O)CN1C(=O)c2ccccc2C1=O)Nc1ccccc1[N+](=O)[O-] | 19 | 0 | 0 | 24 | 0 | 0 | 0
Cc1cccc(Cn2cc(SCC(=O)Nc3nccs3)c3ccccc32)c1 | 30 | 0 | 0 | 0 | 0 | 0 | 0
CC1CCCN(CCCNC(=O)c2ccc3c(c2)N(Cc2ccc(F)cc2)C(=O)c2ccccc2S3=O)C1 (stereo not drawn) | 17 | 0 | 0 | 0 | 0 | 0 | 0
FC(F)(F)c1ccccc1Cc1c(-c2ccco2)nc2c3ccccc3ccn12 | 13 | 0 | 0 | 0 | 0 | 0 | 0
COc1ccc(OC)c(CN2C(=O)COc3ccccc3C2c2nnnn2C2CCCC2)c1 (stereo not drawn) | 0 | 0 | 0 | 0 | 0 | - | -
CN(C)[C@@H]1CCN(c2cccc3c2S(=O)(=O)N(C2CC2)CCCO3)C1 | 0 | 0 | 0 | 0 | 0 | - | -
COC(=O)[C@]12C[C@H](CC(=O)NCc3cccc(C(F)(F)F)c3)C(=O)N(Cc3cccc4ccccc34)C1=C[C@H](C(C)(C)C)O[C@@H]2C | 25 | 0 | 0 | 0 | 0 | 0 | 0
CCCCOCCCNS(=O)(=O)Cc1ccccc1 | 20 | 0 | 0 | 0 | 0 | 0 | 0
CCN(CC(=O)NC(C)(C)C)Cc1nc2c(Br)cc(Br)cc2c(=O)[nH]1 | 41 | 0 | 0 | 0 | 0 | 0 | 0
COC(=O)C1CN(C2CCCC2)CCS(=O)(=O)N1Cc1cn(Cc2ccccc2)nn1 (stereo not drawn) | 0 | 0 | 0 | 0 | 0 | - | -
Nc1cc(Nc2ccccc2)ccn1 | 44 | 0 | 0 | 0 | 0 | 0 | 0
COc1cc(OC)cc(C(=O)Nc2ccc3c(c2)CCCN3C(=O)c2cccs2)c1 | 25 | 0 | 0 | 0 | 0 | 0 | 0

Source: PubChem (The Scripps Research Institute Molecular Screening Center)
